Test results as given in PubChem BioAssay (Tox21).
“And” between values parts separate entries of the source, which are not always exact repeats. Equal entries are not always repeated. Inconclusive results are not listed. The source made the active and inactive calls. Unless noted, the call rests on the fitted dose curve; in most records, active means well fitted inhibition curve with a large enough effect in the repeat runs; inconclusive means weak or mixed curves; inactive means no such curve, though single readings can be large or run the other way.

Assay: qHTS assay to identify small molecule antagonists of the estrogen related receptor (ERR) signaling pathway from Tox21 library (AID 1224848); further: nearly all actives have a fitted effect of over 50% in size; further: potency means the concentration at half of the fitted maximal effect
Details: ERR reporter cell line, luciferase antagonist mode, 18 h; series mostly up to 92.4 µM; activity, negative = inhibition: at the top concentration
Method in brief: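 Screening used an ERR reporter line supplied by NTP, exposed for 18 h at 37 C to library compounds delivered in DMSO. Signal was luciferase luminescence developed with ONE-Glo at room temperature for 30 min.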
On the % scale 0 is the no-effect control and ±100 the full control effect.

| SMILES | activity, negative = inhibition | Potency |
| --- | --- | --- |
| CCCCCl | 1.3% (inactive) | – |
| CC(C)(C)NCC(O)c1cc(Cl)c(N)c(C(F)(F)F)c1 (stereo not given) | -0.421% [at 42.5 µM] (inactive) | – |
| O=C(Cc1ccccc1)OCCc1ccccc1 | -0.792% (inactive) | – |
| N#CC(C#N)=C(C#N)C#N | -2.54% (inactive) | – |
| O=C(O)COc1cc(Cl)c(Cl)cc1Cl | – | inactive |
| CCCC(C)(COC(N)=O)COC(=O)NC(C)C (stereo not given) | – | inactive |
| CN1CC[C@]23c4c5ccc(O)c4O[C@H]2[C@@H](O)C=C[C@H]3[C@H]1C5 | 1.67% (inactive) | – |
| CCOP(=S)(S)OCC | -7.72% (inactive) | – |
| C=CCc1ccccc1O | 0.844% (inactive) | – |
| CC(C)(C)OOC(C)(C)CCC(C)(C)OOC(C)(C)C | 3.85% (inactive) | – |
| O=S(=O)(c1ccccc1)c1ccccc1 | 8.49% (inactive) | – |
| Nc1c(Br)cc(Br)c2c1C(=O)c1ccccc1C2=O | 31.1% [at 19 µM] (inactive) | – |
| COc1cc(CC(C)N)c(OC)cc1Br (stereo not given) | -18.6% (inactive) | – |
| O=C(O)c1ccc(=O)[nH]c1 | 3.24% [at 42.5 µM] (inactive) | – |
| CCNC(=O)NC(=O)/C(C#N)=N/OC | -7.27% (inactive) | – |
| C=CCOCC1CO1 (stereo not given) | -3.78% (inactive) | – |
| CCCSP(=S)(OCC)Oc1ccc(SC)cc1 (stereo not given) | 1.61% (inactive) | – |
| CCOP(=S)(OCC)Oc1ccc(S(C)=O)cc1 (stereo not given) | -6.27% (inactive) | – |
| C=C(C)C(=O)OCCCCOC(=O)C(=C)C | 3.55% (inactive) | – |
| C=C(Cl)Cl | -0.935% (inactive) | – |

| SMILES | activity, negative = inhibition | Potency |
| --- | --- | --- |
| Clc1ccc(Cl)c(Cl)c1 | – | inactive |
| NNCCO | 6.93% (inactive) | – |
| O=C(N[C@H]1CN2CCC1CC2)c1ccc2c(c1)OCCO2 | 0.875% (inactive) | – |
| ClCc1ccccc1Cl | 12.6% (inactive) | – |
| Nc1ccccc1C(=O)OCCc1ccccc1 | – | inactive |
| O=C=NC1CCCCC1 | 34% (inactive) | – |
| c1ccc2c(c1)sc1ccccc12 | – | inactive |
| N#CC1(N=NC2(C#N)CCCCC2)CCCCC1 | -10.6% (inactive) | – |
| CCOC(C(=O)OCCN(C)C)(c1ccccc1)c1ccccc1 | -2.8% [at 42.5 µM] (inactive) | – |
| CC1(C)CC(=O)CC(C)(C)N1[O] | -0.536% (inactive) | – |
| CCC[N+](CCC)(CCC)CCC | -15.5% (inactive) | – |
| Nc1cc(Cl)cc(C(=O)O)c1Cl | – | inactive |
| C[C@H]1[C@@H]2Cc3ccc(O)cc3[C@@]1(C)CCN2C | 14.3% [at 240 µM] (inactive) | – |
| CCCCCCCCCCCCN(C)C | 4.3% (inactive) | – |
| CC(C)(C)NCC(O)c1ccccc1Cl (stereo not given) | 8.76% [at 42.5 µM] (inactive) | – |
| COc1cc(C[C@@H](C)N)c(OC)cc1Br | -24.1% (inactive) | – |
| CCCCNC(=O)OCC#CI | – | 68.2 µM (active) |
| CC(C)CCCCCCCOC(=O)c1ccccc1C(=O)OCCCCCCCC(C)C | 0.729% (inactive) | – |
| C1CS1 | -0.53% (inactive) | – |

Assay: qHTS assay to identify small molecule agonists of the estrogen related receptor (ERR) signaling pathway from Tox21 library (AID 1224849; calls by dose curve; further: nearly all actives have a fitted effect of over 15% in size)
Details: ERR reporter cell line, ONE-Glo luciferase, 18 h; at 42.5 µM (top of the series)
Method in brief: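 ERR cells, 6 h pre-incubation 37 C/5% CO2; cpd in DMSO pinned; 18 h 37 C; ONE-Glo added, 30 min RT; luminescence read. Agonist mode, qHTS.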

| SMILES | activity change, positive = activation |
| --- | --- |
| CC(C)(C)NCC(O)c1cc(Cl)c(N)c(C(F)(F)F)c1 (stereo not given) | -0.267% (inactive) |
| CCCC(C)(COC(N)=O)COC(=O)NC(C)C (stereo not given) | 0.487% (inactive) |
| O=C(O)c1ccc(=O)[nH]c1 | 5.02% (inactive) |
| c1ccc2c(c1)sc1ccccc12 | 0.495% (inactive) |
| CCOC(C(=O)OCCN(C)C)(c1ccccc1)c1ccccc1 | -1.78% (inactive) |
| CC(C)(C)NCC(O)c1ccccc1Cl (stereo not given) | 4.93% (inactive) |

Same assay, conditions: ERR reporter cell line, ONE-Glo luciferase, 18 h; at 92.4 µM (top of the series)

| SMILES | activity change, positive = activation |
| --- | --- |
| CCCCCl | -0.331% (inactive) |
| O=C(Cc1ccccc1)OCCc1ccccc1 | -0.535% (inactive) |
| N#CC(C#N)=C(C#N)C#N | -1.38% (inactive) |
| O=C(O)COc1cc(Cl)c(Cl)cc1Cl | -7.72% (inactive) and -14.1% (inactive) |
| CCCC(C)(COC(N)=O)COC(=O)NC(C)C (stereo not given) | -2.02% (inactive) |
| CN1CC[C@]23c4c5ccc(O)c4O[C@H]2[C@@H](O)C=C[C@H]3[C@H]1C5 | 1.06% (inactive) |
| CCOP(=S)(S)OCC | -3.44% (inactive) |
| C=CCc1ccccc1O | 0.524% (inactive) |
| CC(C)(C)OOC(C)(C)CCC(C)(C)OOC(C)(C)C | 2.37% (inactive) |
| COc1cc(CC(C)N)c(OC)cc1Br (stereo not given) | -12.2% (inactive) |
| CCNC(=O)NC(=O)/C(C#N)=N/OC | -6.66% (inactive) |
| C=CCOCC1CO1 (stereo not given) | -3.54% (inactive) |
| CCCSP(=S)(OCC)Oc1ccc(SC)cc1 (stereo not given) | 2.16% (inactive) |
| CCOP(=S)(OCC)Oc1ccc(S(C)=O)cc1 (stereo not given) | -5.68% (inactive) |
| C=C(C)C(=O)OCCCCOC(=O)C(=C)C | 2.2% (inactive) |
| C=C(Cl)Cl | -0.979% (inactive) |
| Clc1ccc(Cl)c(Cl)c1 | -0.809% (inactive) and 5.15% (inactive) |
| O=C(N[C@H]1CN2CCC1CC2)c1ccc2c(c1)OCCO2 | 0.537% (inactive) |
| ClCc1ccccc1Cl | 8.41% (inactive) |
| Nc1ccccc1C(=O)OCCc1ccccc1 | 18.1% (active) and 10.8% (active) |
| c1ccc2c(c1)sc1ccccc12 | -4.7% (inactive) |
| N#CC1(N=NC2(C#N)CCCCC2)CCCCC1 | -5.87% (inactive) |
| CC1(C)CC(=O)CC(C)(C)N1[O] | -0.242% (inactive) |
| CCC[N+](CCC)(CCC)CCC | -9.29% (inactive) |
| Nc1cc(Cl)cc(C(=O)O)c1Cl | 4.39% (inactive) and 3.97% (inactive) |
| CCCCCCCCCCCCN(C)C | 3.27% (inactive) |
| COc1cc(C[C@@H](C)N)c(OC)cc1Br | -15.6% (inactive) |
| CCCCNC(=O)OCC#CI | -71.4% (inactive) and -29.5% (inactive) |
| CC(C)CCCCCCCOC(=O)c1ccccc1C(=O)OCCCCCCCC(C)C | 0.464% (inactive) |
| C1CS1 | -0.221% (inactive) |
